ELG1 genotoxic = induces genotoxicity in HEK293T cells with luciferase-tagged ELG1 | Potency, µM (highest dose often 46 µM), inactives show at the highest dose activity change, positive = activation, most hits filed as activators | hit rate 1.3% among 330,000 | HEK293T ELG1-luciferase reporter, luminescence, 16 h; further: % of control where 0% means no effect; nearly all actives have a fitted effect of over 60% in size
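Screening used a luciferase reporter fused to human ELG1 in HEK293T cells. Luminescence was read on a CCD plate imager after 16 hr exposure and 30 min ONE-Glo incubation.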
Rab9 prom act = activates the Rab9 promoter; Huh7 Rab9 promoter-luciferase reporter, luminescence, 24 h; Potency, µM (titrated, usually from 9.22 µM), without a hit: at the top dose activation, negative = inhibition, actives largely listed as activators; hit rate 2.8% among 320,000; AID 485297; further: % of control where 0% means no effect; nearly all actives have a fitted effect of over 60% in size
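Steps: seed 1500 Huh7 Rab9-luc cells per well, rest 2 h at 37 °C; add compound in DMSO; incubate 24 h; add luciferase reagent, 10 min ambient; read luminescence.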
SMN2 splice enh = increases expression of the SMN2 splice variant. HEK293 SMN2-luciferase splicing reporter, luminescence, 30-36 h. Potency, µM (highest dose often 46.1 µM), for the others: at the highest dose activity change, positive = activation, actives largely listed as activators. hit rate 2.8% among 210,000. AID 1458; further: % of control where 0% means no effect; nearly all actives have a fitted effect of over 55% in size
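HEK293 cells carry an SMN2 minigene-luciferase reporter in which exon 7 inclusion puts luciferase in frame. Cells were seeded at 2000 cells/well, attached for 10-12 hours, then exposed to compounds for 30-36 hours at 37C before ONE-Glo luminescence.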
FLuc counter = counter-screen for miR-21 project: firefly luciferase inhibitors or activators; purified FLuc, Km substrates, luminescence inhibition; Potency, µM (titrated, usually from 57.5 µM), for the others: top-dose activity change, negative = inhibition, most hits filed as inhibitors; hit rate 6.9% among 360,000; AID 588342;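 further: plate controls were vehicle for no effect and reference inhibitor for full effect; nearly all actives have a fitted effect of over 55% in size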
Target sequence (P08659 whole entry, looked up): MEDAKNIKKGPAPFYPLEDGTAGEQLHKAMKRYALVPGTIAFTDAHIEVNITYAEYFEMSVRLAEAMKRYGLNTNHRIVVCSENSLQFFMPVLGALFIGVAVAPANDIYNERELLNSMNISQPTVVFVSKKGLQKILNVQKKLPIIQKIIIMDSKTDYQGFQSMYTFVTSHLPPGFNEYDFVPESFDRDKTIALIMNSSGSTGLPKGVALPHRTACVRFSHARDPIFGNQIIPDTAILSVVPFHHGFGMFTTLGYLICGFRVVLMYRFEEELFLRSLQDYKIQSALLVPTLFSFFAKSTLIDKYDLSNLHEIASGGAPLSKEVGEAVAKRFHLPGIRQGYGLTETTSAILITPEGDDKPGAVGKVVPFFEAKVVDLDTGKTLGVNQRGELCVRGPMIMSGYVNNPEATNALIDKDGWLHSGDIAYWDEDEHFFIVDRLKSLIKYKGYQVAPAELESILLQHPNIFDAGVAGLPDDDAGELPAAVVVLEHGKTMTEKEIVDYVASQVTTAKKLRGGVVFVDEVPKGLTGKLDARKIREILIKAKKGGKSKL
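Purified P. pyralis luciferase, 10 nM final, with Km-level 10 uM D-luciferin and 10 uM ATP in 50 mM Tris acetate pH 7.5, 10 mM Mg acetate, 0.01% Tween-20, 0.05% BSA; 6-point qHTS titration about 60 µM downward; luminescence read.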
NPC1 prom act = NPC1 promoter activation | Potency, µM (top dose mostly 9.22 µM), for inactives: at the highest dose activation, hits mostly activators | AID 485313 | hit rate 2.4% among 320,000 | Huh7 NPC1 promoter luciferase reporter, 24 h; further: % of control where 0% means no effect; nearly all actives have a fitted effect of over 60% in size
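Readout is luciferase luminescence, reflecting NPC1 promoter activation in stably transfected Huh7 cells after 24 h compound exposure at 37 °C in reduced-serum medium with 10% FBS.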
KinaseGlo FLuc = blocks Kinase-Glo luciferase, a counter-screen artifact; Kinase-Glo luciferase, ATP luminescence, 8 min; Potency, µM (highest dose often 38.3 µM), for inactives: at the highest dose activity change, negative = inhibition, most hits filed as inhibitors; hit rate 0.28% among 200,000; AID 1379; further: on the % scale 0 is the no-effect control and ±100 the full control effect; nearly all actives have a fitted effect of over 60% in size
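Compound is pinned into ATP-containing buffer (10 uM ATP, imidazole pH 7.2, 7 mM MgCl2). Kinase-Glo luciferase reagent is then added. Light output is recorded following an 8-min room-temperature incubation.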
* = called active by the depositor; [ ] = another dose, or the depositor's remark. An excerpt weighted towards active compounds, which were near 7.5% of everything screened. The call rests on the fitted dose curve; in most records, active means well fitted curve in the direction sought with a large enough effect; inconclusive means small, poorly fitted or top-dose-only effect, or another doubt; inactive means no such curve, though single readings can be large; an effect the other way counts as inactive or inconclusive. Potency means the concentration at half of the fitted maximal effect.

`Cc1cc(NC(=O)c2cnccn2)no1` gave ELG1 genotoxic -1%, Rab9 prom act 15%, SMN2 splice enh -21%, FLuc counter 2%, NPC1 prom act -1% and KinaseGlo FLuc 0%.
CC(C)SCCCCOc1ccc2ccccc2c1 was read as ELG1 genotoxic 3%, Rab9 prom act inconclusive, SMN2 splice enh 22%, FLuc counter 17µM*, NPC1 prom act inconclusive and KinaseGlo FLuc -6%.
Screening CC(=O)c1ccc(N2CCN(C(=O)c3cc(-c4cccnc4)nc4ccc(Br)cc34)CC2)cc1 returned ELG1 genotoxic -9%, Rab9 prom act 0%, SMN2 splice enh -19%, FLuc counter 11µM*, NPC1 prom act 2% and KinaseGlo FLuc -1%.
COc1cccc(/C=N/Nc2ncnc(Cl)c2N)c1O was read as ELG1 genotoxic 13µM*, Rab9 prom act -24%, FLuc counter 9.5µM*, NPC1 prom act -15% and KinaseGlo FLuc -5%.
`O=C(NCCO)Nc1ccc2nsnc2c1` gave ELG1 genotoxic 0%, Rab9 prom act 0%, SMN2 splice enh -2%, FLuc counter 1%, NPC1 prom act -4% and KinaseGlo FLuc 3%.
Screening Cc1cccc2c(=O)cc(CSc3ccccc3NC(=O)c3cccc(F)c3)[nH]c12 returned FLuc counter 1%.
For COc1ccc(NC(=O)c2cc3ccccc3o/c2=N\NS(=O)(=O)c2ccc(C)cc2)cc1 the results were ELG1 genotoxic inconclusive, Rab9 prom act 0.45µM*, FLuc counter -28% and NPC1 prom act 1µM*.
`C/C(N)=C(/C#N)C(=O)CSc1nnc(Nc2ccccc2C)s1` gave ELG1 genotoxic 15%, Rab9 prom act 20%, SMN2 splice enh -6%, FLuc counter inconclusive, NPC1 prom act inconclusive and KinaseGlo FLuc -2%.
`O=C(CSCc1ccc(Cl)cc1Cl)Nc1ccccc1C(=O)Nc1ccc(C(=O)O)cc1` gave ELG1 genotoxic -3%, Rab9 prom act -7%, SMN2 splice enh 5%, FLuc counter 19µM*, NPC1 prom act -5% and KinaseGlo FLuc 2%.
`Cc1ccnc(NC(=O)c2ccc(Cl)c(S(=O)(=O)N3CCCCC3)c2)c1` gave ELG1 genotoxic -2%, Rab9 prom act 13% and NPC1 prom act 4%.
For O=C(CS(=O)(=O)c1cccc2nsnc12)Nc1ccccc1Cl the results were FLuc counter -1%.
Screening CC(C)C(NC(=O)c1c(F)cccc1F)C(=O)OCN1C(=O)c2ccccc2C1=O (configuration not stated) returned ELG1 genotoxic 1%, Rab9 prom act -1%, FLuc counter -2% and NPC1 prom act -3%.
Screening O=C(Nc1ccc2c(c1)N(C1CCCC1)C(=O)c1ccccc1S2)c1ccccc1 returned FLuc counter 2%.
`C[C@H](NC(=O)[C@@H]1Cc2ccccc2CN1)C(=O)Nc1ccc2c(c1)OCCO2` gave ELG1 genotoxic 8%, Rab9 prom act 7%, FLuc counter -6% and NPC1 prom act -1%.
O=C(N/N=C/c1ccccn1)c1c[nH]c2ccccc12 was read as ELG1 genotoxic inconclusive, Rab9 prom act 2.8µM*, FLuc counter 8.5µM* and NPC1 prom act 2µM*.
For COc1ccc(/C=N/Nc2nnc(Cc3ccccc3)c(=O)[nH]2)cc1OC the results were ELG1 genotoxic 14%, Rab9 prom act 26%, FLuc counter 1.7µM* and NPC1 prom act inconclusive.
`Cc1cc(C(=O)CSc2nnnn2-c2ccc(O)cc2)c(C)n1C` gave ELG1 genotoxic 1%, Rab9 prom act 10%, SMN2 splice enh 19%, FLuc counter inconclusive, NPC1 prom act 21% and KinaseGlo FLuc 1%.
For CN(C)CCCNC(=O)c1cc2sc3ccccc3c2s1 the results were ELG1 genotoxic inconclusive, Rab9 prom act 16%, FLuc counter -15%, NPC1 prom act 5% and KinaseGlo FLuc 1%.
`COc1ccccc1N/N=C/c1c(CO)cnc(C)c1O` gave ELG1 genotoxic 8%, Rab9 prom act -6%, SMN2 splice enh -12%, FLuc counter 13µM*, NPC1 prom act -3% and KinaseGlo FLuc -1%.
`O=C(NCCc1c[nH]c2ccccc12)c1ccc2[nH]c(=O)c(=O)[nH]c2c1` gave ELG1 genotoxic 1%, Rab9 prom act 3%, FLuc counter -3% and NPC1 prom act 0%.
CC(C)(C)c1ccc(-c2nnc(NC(=O)c3ccccc3)s2)cc1 was read as ELG1 genotoxic 3%, Rab9 prom act inconclusive, SMN2 splice enh 2%, FLuc counter 1.7µM*, NPC1 prom act inconclusive and KinaseGlo FLuc -1%.
Screening [O-][n+]1c(/C=C/c2ccccc2)ccc2ccccc21 returned ELG1 genotoxic 6.5µM*, Rab9 prom act 2.8µM*, FLuc counter 0.85µM* and NPC1 prom act 4µM*.
`CCOC(=O)CSc1nc2c(sc3cccc(F)c32)c(=O)n1Cc1ccc(OC)cc1` gave FLuc counter 4%.
FC(F)(F)c1nc2cc3nc4ccccc4[nH]c3cc2n1 was read as ELG1 genotoxic 0%, Rab9 prom act inconclusive, FLuc counter 24µM* and NPC1 prom act inconclusive.
Cc1ccc(C(=O)COC(=O)c2ccc(Br)o2)cc1C was read as ELG1 genotoxic 4%, Rab9 prom act 16%, SMN2 splice enh 10%, FLuc counter 11µM*, NPC1 prom act 2% and KinaseGlo FLuc 3%.
Cc1cccc(NC(=O)c2ccc(S(=O)(=O)N3CCC(C)CC3)cc2)n1 was read as ELG1 genotoxic -18%, Rab9 prom act -8%, FLuc counter -4% and NPC1 prom act -6%.
For CN(C)c1ccc(N=Nc2cccc3ccoc23)cc1 the results were ELG1 genotoxic 6.5µM*, Rab9 prom act inconclusive, SMN2 splice enh 3.5µM*, FLuc counter 1.2µM*, NPC1 prom act inconclusive and KinaseGlo FLuc -13%[7.66 µM].
Screening COc1ccc(CC(=O)N/N=C/c2ccc(Cl)s2)cc1OC returned ELG1 genotoxic -10%, Rab9 prom act -1%[1.84 µM], FLuc counter -16% and NPC1 prom act 0%.
Screening COc1ccc(NC(=O)Nc2nnc(N3CCCCC3C)s2)cc1OC (configuration not stated) returned ELG1 genotoxic 1%, Rab9 prom act -5%, SMN2 splice enh -4%, FLuc counter 17µM*, NPC1 prom act -2% and KinaseGlo FLuc 6%.
COc1cc(/C=C/c2ccc3cccc(O)c3n2)c(Br)cc1O was read as ELG1 genotoxic inconclusive, Rab9 prom act 3%, FLuc counter inconclusive and NPC1 prom act -1%.
`COc1ccc(/C=N/NC(=O)c2cccc(COCC(F)(F)C(F)F)c2)cc1` gave ELG1 genotoxic 0%, Rab9 prom act 3%, SMN2 splice enh 11%, FLuc counter 5.4µM*, NPC1 prom act -1% and KinaseGlo FLuc 10%.

Compound activity from PubChem BioAssay.
